According to PubChem BioAssay AID1159580 (chemical genetic matrix, 2015):
“And” between values parts separate entries of the source, which are not always exact repeats. Equal values may be shown once. Screen size: about 5,500 compounds; about 2,000 (36%) were called active. About 18% were inconclusive and are not listed. Cut-off read from the data, not from the text of the source: active = normalized growth mostly below about 0.91 (no sharp cut-off); inconclusive = no clear call, values can overlap the other calls; inactive = mostly above about 0.92. The list shows a part of the results.

Test: chemical genetic growth profiling, strain panel (AID 1159580);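 note: tested at 20 µM; growth read once vehicle control cultures reached saturation at 30 °C; 1 = growth at the plate median or of vehicle wells; lower values mean less growth of the strain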
Conditions: S. cerevisiae deletion strains, growth OD

Measured: normalized growth

O=C(CCc1ccc(O)cc1)c1c(O)cc(O)cc1O[C@@H]1O[C@H](CO)[C@@H](O)[C@H](O)[C@H]1O
inactive: locus YAL021C, strain ccr4, hits give low values 1.01 | locus YAL026C, strain drs2, hits give low values 1.01 | locus YAL030W, strain snc1, hits give low values 1.01 | locus YBL061C, strain skt5, hits give low values 1.02 | locus YBR009C, strain hhf1, hits give low values 1.02 | locus YBR021W, strain FUR4, hits give low values 1.01 | locus YBR023C, strain chs3, hits give low values 1.01 | locus YBR171W, strain sec66, hits give low values 1.05 | locus YBR229C, strain ROT2, hits give low values 1.02 | locus YBR231C, strain swc5, hits give low values 1.02 | locus YBR279W, strain paf1, hits give low values 1 | locus YCL011C, strain gbp2, hits give low values 1.02 | locus YCL016C, strain dcc1, hits give low values 1.02 | locus YCL029C, strain bik1, hits give low values 0.982 | locus YCL061C, strain MRC1, hits give low values 1.02 | locus YCL069W, strain vba3, hits give low values 1.01 | locus YCR088W, strain abp1, hits give low values 1.01 | locus YDL005C, strain med2, hits give low values 1.02 | locus YDL035C, strain GPR1, hits give low values 1.04 | locus YDL040C, strain nat1, hits give low values 1.01 | locus YDL074C, strain BRE1, hits give low values 1.05 | locus YDL101C, strain DUN1, hits give low values 1.02 | locus YDL134C, strain PPH21, hits give low values 1.06 | locus YDL185W, strain tfp1, hits give low values 0.993 | locus YDL192W, strain arf1, hits give low values 0.986 | locus YDR001C, strain nth1, hits give low values 1.01 | locus YDR069C, strain doa4, hits give low values 1.03 | locus YDR101C, strain arx1, hits give low values 0.998 | locus YDR137W, strain rgp1, hits give low values 0.993 | locus YDR159W, strain sac3, hits give low values 1.03 | locus YDR162C, strain NBP2, hits give low values 1.06 | locus YDR195W, strain ref2 0.997 | locus YDR297W, strain sur2, hits give low values 1.02 | locus YDR318W, strain mcm21, hits give low values 0.986 | locus YDR334W, strain swr1, hits give low values 1.02 | locus YDR335W, strain msn5, hits give low values 1.01 | locus YDR388W, hits give low values 0.992 | locus YDR392W, strain spt3, hits give low values 1.02 | locus YDR502C, strain sam2, hits give low values 0.998 | locus YEL003W, strain gim4, hits give low values 1.01 | locus YEL037C, strain rad23, hits give low values 1.01 | locus YEL061C, strain CIN8 (second series), hits give low values 1.01 | locus YEL061C, strain CIN8, hits give low values 1.02 | locus YER015W, strain faa2, hits give low values 1.02 | locus YER016W, strain bim1, hits give low values 1.01 | locus YER110C, hits give low values 0.981 | locus YER111C, strain swi4, hits give low values 1.02 | locus YER155C, strain BEM2 (second series), hits give low values 1.02 | locus YER155C, strain BEM2, hits give low values 1 | locus YER167W, strain BCK2, hits give low values 1.02 | locus YFR010W, strain ubp6, hits give low values 1.01 | locus YGL078C, strain dbp3, hits give low values 0.985 | locus YGL086W, strain mad1, hits give low values 1.01 | locus YGL167C, strain pmr1, hits give low values 1.03 | locus YGL173C, strain kem1, hits give low values 1.02 | locus YGL227W, strain vid30, hits give low values 1.02 | locus YGL240W, strain doc1, hits give low values 1.02 | locus YGL248W, strain PDE1, hits give low values 1.03 | locus YGL253W, strain hxk2, hits give low values 1.02 | locus YGR135W, strain pre9, hits give low values 1 | locus YGR252W, strain gcn5, hits give low values 1.01 | locus YHR013C, strain ard1, hits give low values 1.03 | locus YHR027C, strain rpn1, hits give low values 1.02 | locus YHR030C, strain SLT2, hits give low values 1.02 and 0.996 | locus YHR079C, strain IRE1 (second series), hits give low values 1 | locus YHR079C, strain IRE1, hits give low values 0.972 | locus YHR094C, strain hxt1, hits give low values 0.988 | locus YHR129C, strain ARP1, hits give low values 1.03 | locus YHR142W, strain chs7, hits give low values 1.02 | locus YHR200W, strain rpn10, hits give low values 1.02 | locus YIL066C, strain RNR3, hits give low values 1.05 | locus YIL073C, strain SPO22, hits give low values 1.01 | locus YIL125W, strain kgd1, hits give low values 0.986 | locus YIR030C, strain dcg1, hits give low values 0.973 | locus YJL092W, strain hpr5, hits give low values 1.02 | locus YJL095W, strain BCK1 (second series), hits give low values 1.01 | locus YJL095W, strain BCK1, hits give low values 1.05 and 0.981 | locus YJL115W, strain asf1, hits give low values 1.01 | locus YJL129C, strain trk1, hits give low values 1.01 | locus YJL134W, strain LCB3, hits give low values 1.01 | locus YJL154C, strain vps35, hits give low values 1.01 | locus YJL164C, strain tpk1, hits give low values 1.02 | locus YJL166W, strain qcr8, hits give low values 1.02 | locus YJL168C, strain set2, hits give low values 0.983 | locus YJL187C, strain SWE1 (second series), hits give low values 1.03 | locus YJL187C, strain SWE1, hits give low values 1.04 | locus YJR043C, strain POL32, hits give low values 1.06 | locus YJR066W, strain TOR1, hits give low values 0.942
